PubChem BioAssay
Activity calls are given as the source filed them. No rule for the calls is given here.

What follows are compounds tested against Botulinum neurotoxin type A (Clostridium botulinum) (UniProt P0DPI0) (assay: BoNT/A light chain protease inhibitors, biochemical, multiplex microsphere flow cytometry, validation set (AID 588460)). Settings: at 10 µM, active compounds read high.
Botulinum neurotoxin type A (Clostridium botulinum), sequence (P0DPI0 whole entry, looked up): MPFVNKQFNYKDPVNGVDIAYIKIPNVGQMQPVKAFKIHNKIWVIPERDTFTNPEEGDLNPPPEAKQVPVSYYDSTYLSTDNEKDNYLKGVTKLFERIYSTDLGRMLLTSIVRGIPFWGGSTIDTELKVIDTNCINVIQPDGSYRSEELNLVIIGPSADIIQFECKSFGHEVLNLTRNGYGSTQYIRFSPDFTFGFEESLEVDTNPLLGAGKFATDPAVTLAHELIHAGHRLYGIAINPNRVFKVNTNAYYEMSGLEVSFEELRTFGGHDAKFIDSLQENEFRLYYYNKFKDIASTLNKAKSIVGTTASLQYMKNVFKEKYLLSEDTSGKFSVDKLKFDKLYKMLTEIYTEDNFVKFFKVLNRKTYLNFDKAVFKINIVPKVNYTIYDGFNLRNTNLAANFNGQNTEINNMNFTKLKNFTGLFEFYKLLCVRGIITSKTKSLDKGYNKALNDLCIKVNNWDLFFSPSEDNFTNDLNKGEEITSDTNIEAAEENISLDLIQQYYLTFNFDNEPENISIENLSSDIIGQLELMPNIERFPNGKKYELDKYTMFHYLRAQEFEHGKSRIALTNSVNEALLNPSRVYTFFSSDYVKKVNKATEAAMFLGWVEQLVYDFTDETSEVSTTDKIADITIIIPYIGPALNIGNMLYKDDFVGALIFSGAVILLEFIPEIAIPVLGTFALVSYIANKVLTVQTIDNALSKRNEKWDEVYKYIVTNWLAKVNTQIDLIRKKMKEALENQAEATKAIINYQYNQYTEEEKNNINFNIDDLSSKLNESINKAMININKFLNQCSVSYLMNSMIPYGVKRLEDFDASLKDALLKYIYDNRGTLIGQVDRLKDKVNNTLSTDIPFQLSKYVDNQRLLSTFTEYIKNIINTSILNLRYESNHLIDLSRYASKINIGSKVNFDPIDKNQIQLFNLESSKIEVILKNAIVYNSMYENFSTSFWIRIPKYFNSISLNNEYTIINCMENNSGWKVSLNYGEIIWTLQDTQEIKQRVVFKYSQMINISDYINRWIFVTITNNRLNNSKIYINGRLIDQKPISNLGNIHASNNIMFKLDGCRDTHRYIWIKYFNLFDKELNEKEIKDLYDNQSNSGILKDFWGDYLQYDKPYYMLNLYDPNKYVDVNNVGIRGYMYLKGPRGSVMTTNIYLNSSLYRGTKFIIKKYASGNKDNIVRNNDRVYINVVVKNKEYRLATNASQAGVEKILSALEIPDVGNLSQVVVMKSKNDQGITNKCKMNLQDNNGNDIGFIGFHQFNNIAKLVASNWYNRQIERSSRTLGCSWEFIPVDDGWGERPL

SMILES	inhibition
CCOC(=O)Cc1c(C)nc(N)[nH]c1=O	0.8% (inactive)
CCN(CC)C(=O)c1ccc(O)c(OC)c1	-0.4% (inactive)
CC(=O)C1=C(Nc2ccc(C)cc2)CC(C)(O)C(C(C)=O)C1c1ccco1 (stereo not given)	0% (inactive)
O=C(CS(=O)(=O)Cc1ccccc1)NCc1ccc2c(c1)OCO2	0.1% (inactive)
COc1ccc(C(=O)[C@H]2[C@H]3C(=O)N(c4ccccc4)C(=O)[C@H]3C3C=CC=NN32)cc1 (stereo not given in full)	4.7% (inactive)
CCN(CC)CCNC(=O)c1cc(Cl)c(N)cc1OC	-0.2% (inactive)
Nc1ccn([C@@H]2O[C@H](CO)[C@@H](O)[C@@H]2O)c(=O)n1	-0.7% (inactive)
CCCCN1C[C@H](O)[C@@H](O)[C@H](O)[C@H]1CO	-1% (inactive)
O=C(c1ccc(O)cc1)c1ccc(O)cc1O	1.3% (inactive)
COc1ccc(CNCCC(c2ccc(F)cc2)c2ccc(OC(C)C)cc2)cc1OC (stereo not given)	-2% (inactive)
C[C@@H]1C[C@H]2[C@@H]3C[C@H](F)C4=CC(=O)C=C[C@]4(C)[C@@]3(F)[C@@H](O)C[C@]2(C)[C@@]1(O)C(=O)COC(=O)C(C)(C)C	-2.1% (inactive)
CC12CN3CC(C)(CN(C1)C3c1ccc([N+](=O)[O-])o1)C2 (stereo not given)	-1.4% (inactive)
COc1cc(/C=C/C(=O)O)cc(S(=O)(=O)NCCCO)c1OC	0.7% (inactive)
CC(C)CN1CCN(Cc2ccc3ncccc3c2)CC1CCO (stereo not given)	0.8% (inactive)
CC(C)[C@H](NC(=O)[C@@H]1CSCN1C(=O)OC(C)(C)C)C(=O)NCC1CCC(C(=O)O)CC1 (stereo not given in full)	-1.5% (inactive)
